Measured values: PubChem BioAssay AID1053 (University of Pittsburgh Molecular Library Screening Center, 2008)
Where “and” joins values, the source holds several entries; their conditions need not be identical. Identical values can stand only once. Calls of active or inactive are those of the source. No rule for the calls is given here.

What follows are compounds tested against Serine/threonine-protein kinase PLK1 (Homo sapiens) (UniProt P53350) (assay: Plk1 polo box domain binding inhibitors, SAR follow-up, biochemical, fluorescence polarization, purchased analogs (AID 1053)). Conditions: Plk1 PBD fluorescence polarization peptide binding; at 20 µM; active compounds read high.
Serine/threonine-protein kinase PLK1 (Homo sapiens), sequence (P53350 whole entry, looked up, the tested form may be a part): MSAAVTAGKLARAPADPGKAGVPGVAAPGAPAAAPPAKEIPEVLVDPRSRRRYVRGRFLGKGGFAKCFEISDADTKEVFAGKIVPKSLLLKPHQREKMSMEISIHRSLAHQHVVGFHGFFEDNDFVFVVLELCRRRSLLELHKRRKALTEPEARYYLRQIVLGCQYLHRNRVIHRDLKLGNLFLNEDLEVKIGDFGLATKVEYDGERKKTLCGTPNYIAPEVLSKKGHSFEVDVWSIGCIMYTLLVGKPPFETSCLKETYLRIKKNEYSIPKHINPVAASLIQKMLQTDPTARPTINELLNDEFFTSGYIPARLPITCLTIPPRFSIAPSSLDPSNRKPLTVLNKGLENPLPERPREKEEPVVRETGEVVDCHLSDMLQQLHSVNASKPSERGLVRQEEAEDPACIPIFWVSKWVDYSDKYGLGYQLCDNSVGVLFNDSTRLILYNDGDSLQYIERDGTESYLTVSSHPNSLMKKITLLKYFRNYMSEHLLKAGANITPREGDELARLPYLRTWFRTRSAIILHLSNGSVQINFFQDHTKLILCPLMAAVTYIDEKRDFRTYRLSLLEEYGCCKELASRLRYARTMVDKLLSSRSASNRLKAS

inhibition, inactive:
CCOC(=O)c1ccc(N=Cc2c(O)n(-c3ccc(C)cc3)c(=O)[nH]c2=O)cc1 -22.9%
CCN(CC)CCOC(=O)c1ccc(N=Cc2c(O)n(C)c(=O)[nH]c2=O)cc1 -180%
CCn1nc(-c2ccccc2C)nc2c(=O)n(C)c(=O)nc1-2 2.2% and 21.7%
CCn1nc(-c2ccc(C)cc2)nc2c(=O)n(C)c(=O)nc1-2 16.7%
CC(=O)N(CN1C(=O)c2ccccc2C1=O)c1ccc(Br)cc1 -29.4%
CCOC(=O)c1ccc(NC(=O)C2Oc3ccccc3OC2C)cc1 (stereo not given) -28.8%
CCCOC(=O)c1ccc(NC(=O)c2ccc(OC)c([N+](=O)[O-])c2)cc1 -17.9%
CCn1nc(-c2ccc(OC)cc2)nc2c(=O)n(C)c(=O)nc1-2 28%
CC(=O)Oc1c(Cl)c(N2CCOCC2)c(OC(C)=O)c2ccccc12 -39.3%
CCOC(=O)c1ccc(NC(=O)C2C3C=CC(C3)C2C(=O)O)cc1 (stereo not given) -31.4%
CCOC(=O)c1ccc(N=Cc2c(O)[nH]c(=O)[nH]c2=O)cc1 49.9%
CCCCCCC(=O)N(CN1C(=O)c2ccccc2C1=O)c1ccccc1 -23.4%
Cn1nc(-c2ccc([N+](=O)[O-])cc2)nc2c(=O)n(C)c(=O)nc1-2 31.6%
CCOC(=O)c1ccc(N=Cc2c(O)n(Cc3ccccc3Cl)c(=O)[nH]c2=O)cc1 -73.2%
CCOC(=O)c1ccc(N=Cc2c(O)n(-c3cccc(OC)c3)c(=O)[nH]c2=O)cc1 -40.6%
